Activity calls are given as the source filed them. Unless noted, no rule for the calls is given here.
Experiments:
[1] = tested on: Wnt5a (protein binding on small-molecule microarray); assay: small molecules binding Wnt5a protein – biophysical, small-molecule microarray, 635/667 nm fluorescence, primary screen (AID 1142); settings: 635 nm fluorescence, higher = more signal;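 also: fluorescence read at 667 nm with signal to noise per printed feature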
[2] = ATP-based viability of Huh7 replicon cells – cell-based, CellTiter-Glo luminescence, basal, 48 h, cytotoxicity control for HCV replication inhibitor project, primary screen (AID 1143); settings: higher = more signal, called active from +8 up or from −8 down;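 also: Huh7 hepatoma cells carrying a hepatitis C replication reporter with no stimulus; test concentration not given here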
[3] = Pseudomonas biofilm growth suppression – PAO1 strain, BacTiter-Glo luminescence, LB-PBS, primary screen (AID 1144); settings: P. aeruginosa PAO1 biofilm, 12 h, higher = more signal
[4] = basal CRE-LacZ reporter activity in PC12 – cell-based, unstimulated, primary screen (AID 1145); settings: no forskolin, luminescence, 4.5 h, higher = more signal, called active from +8 up or from −8 down
[5] = forskolin-driven CRE-LacZ activity in PC12 – cell-based, CRE-LacZ reporter, forskolin-stimulated, primary screen (AID 1146); settings: luminescence, 4.5 h, higher = more signal, called active from +8 up or from −8 down;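 also: PC12 cells with 6xCRE LacZ reporter stimulated by forskolin 10 µM; beta-galactosidase reporter signal reflecting CREB driven transcription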
[6] = biological target: Streptavidin (Streptomyces avidinii) (UniProt P22629); assay: compounds binding control protein streptavidin – biophysical, small-molecule microarray, 635/667 nm fluorescence, artefact control for SMM compound annotation, primary screen (AID 1147); settings: higher = more signal;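 also: signal reflects streptavidin binding to arrayed compounds as a control protein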
[7] = probe aInhba binding on compound microarray – biochemical, small-molecule microarray, 635/667 nm fluorescence, primary screen (AID 1148); settings: higher = more signal;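 also: score merges 667nm spot fluorescence with signal-to-noise for antibody binding to printed compounds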
[8] = biological target: Torsin-1A (Homo sapiens) (UniProt O14656); assay: TOR1A wild-type binding on microarray – cell lysate, small-molecule microarray, lysate, 635/667 nm, primary screen (AID 1149); settings: COS7 hTOR1A-WT lysate, 635 nm fluorescence, higher = more signal
[9] = biological target: Torsin-1A (Homo sapiens) (UniProt O14656); assay: torsin A mutant lysate binding on microarrays – cell lysate, small-molecule microarray, COS7 lysate, 635/667 nm fluorescence, primary screen (AID 1150); settings: COS7 hTOR1A mutant lysate, 635 nm fluorescence, higher = more signal;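 also: score pools 667 nm emission and signal to noise measuring lysate protein binding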
[10] = tested on: Sonic hedgehog protein (Shh); assay: Sonic hedgehog microarray binding compounds – biochemical, small-molecule microarray, 635/667 nm fluorescence, primary screen (AID 1151); settings: 635 nm fluorescence, higher = more signal;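 also: Shh protein binding to compounds spotted on small-molecule microarray slides; score combines spot fluorescence intensity with signal-to-noise across triplicate slides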

Chain of Torsin-1A (Homo sapiens) (O14656 whole entry, looked up): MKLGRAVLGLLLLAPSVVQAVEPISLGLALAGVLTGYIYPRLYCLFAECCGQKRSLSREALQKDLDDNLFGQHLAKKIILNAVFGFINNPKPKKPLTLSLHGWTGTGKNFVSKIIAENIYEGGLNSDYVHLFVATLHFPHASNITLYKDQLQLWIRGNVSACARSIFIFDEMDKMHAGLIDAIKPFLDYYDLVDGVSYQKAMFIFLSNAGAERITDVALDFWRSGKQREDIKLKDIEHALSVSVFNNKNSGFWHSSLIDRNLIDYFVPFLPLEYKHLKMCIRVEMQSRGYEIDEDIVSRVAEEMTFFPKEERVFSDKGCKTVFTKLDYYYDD
Chain of Streptavidin (Streptomyces avidinii) (P22629 whole entry, looked up): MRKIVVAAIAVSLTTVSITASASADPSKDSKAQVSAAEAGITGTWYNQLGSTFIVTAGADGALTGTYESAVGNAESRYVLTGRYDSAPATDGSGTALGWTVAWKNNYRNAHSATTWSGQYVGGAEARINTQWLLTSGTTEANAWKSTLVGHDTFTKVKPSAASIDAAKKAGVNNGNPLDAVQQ

Structure (SMILES)	composite z-score [1]	z-score [2]	z-score [3]	z-score [4]	z-score [5]	composite z-score [6]	composite z-score [7]	composite z-score [8]	composite z-score [9]	composite z-score [10]
C=CCOC(=O)[C@H]1[C@@H]2C(=O)O[C@@H](c3ccccc3)[C@@H](c3ccccc3)N2[C@@H](c2ccc(OCCOC(=O)[C@H]3C[C@H]4C(=O)NCC(=O)N4[C@H]3c3cccc(OCCO)c3)cc2)[C@]12C(=O)Nc1ccc(I)cc12	0.984	-0.469 (inactive)	-0.282 (inactive)	0.423 (inactive)	-0.142 (inactive)	0.0708	0.434	0.418	0.83	1.94
COc1cc2c(cc1OC)CN(C(=O)[C@@H]1[C@H]3C(=O)O[C@H](c4ccccc4)[C@H](c4ccccc4)N3[C@H](c3ccc(O)cc3)[C@@]13C(=O)Nc1ccc(C#CC4=CCCCC4)cc13)CC2	0.236	-1.56 (inactive)	-0.376 (inactive)	-0.375 (inactive)	-0.493 (inactive)	1.03	0.271	0.335	0.794	1.07
O=C1O[C@H](c2ccccc2)[C@H](c2ccccc2)N2[C@H]1[C@@H](C(=O)O)[C@]1(C(=O)Nc3ccc(C#CC4(O)CCCCCC4)cc31)[C@H]2c1ccccc1OCCO	0.455	-2.05 (inactive)	1.27 (inactive)	17.9 (active)	21.5 (active)	1.41	0.397	0.541	-0.462	0.721
Cc1c(NC(=O)/C(C#N)=C/C=C/c2ccc([N+](=O)[O-])cc2)c(=O)n(-c2ccccc2)n1C	0.388	-0.997 (inactive)	1.12 (inactive)	0.829 (inactive)	0.732 (inactive)	1.32	0.0301	0.321	0.468	0.569
C=CCNC(=O)[C@H]1[C@@H]2C(=O)O[C@@H](c3ccccc3)[C@@H](c3ccccc3)N2[C@@H](c2ccc(OCCO)cc2)[C@]12C(=O)N(C(=O)OCCOC)c1ccc(C#CCC(C(=O)OC)C(=O)OC)cc12	1.12	-1.17 (inactive)	0.0229 (inactive)	0.0614 (inactive)	-0.228 (inactive)	1.26	0.389	0.77	0.944	1.96
COC(=O)C(CC#Cc1ccc2c(c1)[C@]1(C(=O)N2)[C@H](c2ccccc2OCCO)N2[C@H](c3ccccc3)[C@H](c3ccccc3)OC(=O)[C@H]2[C@@H]1C(=O)N1CCN(c2ncccn2)CC1)C(=O)OC	0.253	-4.92 (inactive)	-0.321 (inactive)	-0.375 (inactive)	2.68 (inactive)	1.06	-0.0695	1.03	0.498	1.11
COc1cccc(C)c1NC(=O)O[C@H]1[C@H](OC(=O)Nc2ccccc2-c2ccccc2)[C@@H](OC(=O)Nc2ccccc2-c2ccccc2)[C@@H](OC)O[C@@H]1CO	0.933	-5.6 (inactive)	-0.325 (inactive)	1.13 (inactive)	-1.05 (inactive)	1	0.179	0.631	1.23	0.457
CC(C)[Si](C#Cc1ccccc1)(O[C@H](c1ccccc1)c1cn(Cc2ccccc2)nn1)C(C)C	-0.0899	-2.32 (inactive)	-0.519 (inactive)	-0.635 (inactive)	-1.08 (inactive)	0.983	-0.222	0.555	0.841	0.375
C=CCNC(=O)[C@H]1[C@@H]2C(=O)O[C@@H](c3ccccc3)[C@@H](c3ccccc3)N2[C@@H](c2ccc(O)cc2)[C@]12C(=O)Nc1ccccc12	-0.124	-0.792 (inactive)	-0.683 (inactive)	-0.195 (inactive)	-0.0955 (inactive)	-0.642	-0.128	0.64	0.778	0.279
COC(=O)[C@@]1(Cc2ccc(F)cc2)[C@H]2c3cc(C(=O)N4CCCC4)n(Cc4ccc(OC(F)(F)F)cc4)c3C[C@H]2CN1C(=O)c1ccccc1	-0.0554	-0.0066 (inactive)	-0.679 (inactive)	-0.185 (inactive)	0.137 (inactive)	-0.203	0.0306	-0.0112	0.395	-1.02
CN1C(=O)C2C=CC(C(O)c3cccs3)N(N(c3ccccc3)c3ccccc3)C2C1=O (stereo not given)	-0.0276	0.114 (inactive)	-0.176 (inactive)	1.21 (inactive)	-0.324 (inactive)	0.827	0.0422	1.75	0.0109	-0.287
CCOC(=O)C[C@H]1[C@H](OC(=O)c2cc3ccccc3oc2=O)[C@@H](NC(=O)Cc2ccc(OC)cc2)c2cc(OCCCO)ccc2N1C(=O)Cc1ccc(OC)cc1	0.0746	-1.5 (inactive)	-0.783 (inactive)	-0.0558 (inactive)	-1.59 (inactive)	0.55	-0.185	0.332	0.839	1.27
C=CC[C@]12N=C(c3ccc(OCCCO)cc3)O[C@H]1c1ccccc1N(CCC)C2=O	0.587	-3.39 (inactive)	0.552 (inactive)	0.866 (inactive)	-0.743 (inactive)	-0.256	0.562	0.234	0.397	1.61
CC[C@H]1C2=C3C(CC[C@H]4C(OCc5ccc(F)cc5C(F)(F)F)OC[C@](C)([C@@H]34)N(C(=O)OC(C)(C)C)C2)C(COC(C)=O)C1COC(C)=O (stereo not given in full)	0.374	-1.35 (inactive)	0.729 (inactive)	0.204 (inactive)	1.3 (inactive)	1.3	0.214	0.129	0.168	-1.2
[N-]=[N+]=NCc1ccccc1C[C@]1(C(=O)N2CCCCC2)COC(c2ccc(OCCCO)cc2)=N1	0.114	-4.72 (inactive)	-0.919 (inactive)	1.93 (inactive)	1.43 (inactive)	0.997	-0.441	0.555	0.278	0.349
CCOC(=O)C1=CCC(c2ccncc2)N(S(=O)(=O)c2ccc(C)cc2)C1 (stereo not given)	0.637	-4.28 (inactive)	-0.83 (inactive)	0.546 (inactive)	0.882 (inactive)	3.08	0.121	0.344	1.12	0.245
CC(C)c1ccc(NN2C(C(O)C(C)c3ccccc3)C=CC3C(=O)N(c4ccccc4)C(=O)C32)cc1 (stereo not given)	0.981	0.0469 (inactive)	-0.692 (inactive)	0.619 (inactive)	0.939 (inactive)	2.11	0.864	0.326	1.12	0.461
CC(C)C[C@@H]1NC(=O)[C@@H]2C[C@H](C(=O)NCCCCCCNC(=O)CS)[C@H](c3ccc(O)cc3)N2C1=O	0.841	-1.88 (inactive)	-0.00979 (inactive)	-0.268 (inactive)	-0.439 (inactive)	0.813	-0.0933	0.887	1.21	2.21
CC[C@@H](O[Si](C#C[Si](C(C)C)(C(C)C)C(C)C)(C(C)C)C(C)C)c1cn(Cc2cccc(Cl)c2)nn1	0.159	0.139 (inactive)	-0.14 (inactive)	-0.272 (inactive)	-0.168 (inactive)	0.424	-0.124	0.188	0.227	0.546
COCCOC(=O)N1C(=O)[C@@]2(c3cc(C#CCC(C(=O)OC)C(=O)OC)ccc31)[C@H](c1ccc(O)cc1)N1[C@H](c3ccccc3)[C@H](c3ccccc3)OC(=O)[C@H]1[C@@H]2C(=O)N1CCc2cc(OC)c(OC)cc2C1	0.227	-0.233 (inactive)	0.12 (inactive)	0.0384 (inactive)	0.118 (inactive)	-0.341	0.0714	0.0553	0.391	1.31
COCCOC(=O)N1C(=O)[C@@]2(c3cc(C#CCNC(N)=O)ccc31)[C@H](C(=O)Nc1nc3ccccc3s1)[C@H]1C(=O)O[C@H](c3ccccc3)[C@H](c3ccccc3)N1[C@@H]2c1ccc(O)cc1	0.0623	0.284 (inactive)	0.326 (inactive)	-0.168 (inactive)	-0.227 (inactive)	0.753	0.189	-0.227	-0.023	0.527
COC(=O)[C@@]1(Cc2ccc(F)cc2)[C@H]2c3cc(C(=O)N(C)C)n(Cc4ccsc4Br)c3C[C@H]2CN1C(=O)c1ccccc1	2.41	-1.49 (inactive)	0.00128 (inactive)	1.73 (inactive)	-0.0932 (inactive)	1.66	2.03	-0.0698	0.39	-0.635
COC(=O)[C@H](Cc1ccccc1)N1CC(C)(OC)O[C@@H](Cc2ccccc2)[C@H]1/C=C/C1CC1 (stereo not given in full)	-0.0712	-0.628 (inactive)	0.664 (inactive)	4.13 (inactive)	1.12 (inactive)	0.0404	-0.0762	0.256	0.269	0.0034
C=CCNC(=O)[C@H]1[C@@H]2C(=O)O[C@@H](c3ccccc3)[C@@H](c3ccccc3)N2[C@@H](c2ccc(OCCO)cc2)[C@]12C(=O)N(C(=O)OCCOC)c1ccc(C#CCNC(N)=O)cc12	0.0992	-0.646 (inactive)	-1.36 (inactive)	-0.618 (inactive)	-0.779 (inactive)	0.286	-0.0313	0.668	0.83	0.984

From PubChem BioAssay
